Data on 103 compounds can be found in ChEMBL document CHEMBL4513216, “Probing the Open Global Health Chemical Diversity Library for Multistage-Active Starting Points for Next-Generation Antimalarials” (ACS Infect Dis, 2020).

SMILES strings stand for the structures. Hit rate of the full screen: of about 68,000 compounds, about 2,700 (4%) showed an effect of 50% or more. The sample as a whole holds a higher share of strong results than the screen did.

This assay deals with Plasmodium berghei. Kind of assay: Screen against P. berghei liver stage (PbLuc), transformed with Luciferase, at 2uM. Conditions: tested at 2 uM. The class given is functional, HepG2.
As to `CC(=O)c1ccc(CNC(=O)c2cc(C#N)cn2C)nc1C`, the INHIBITION was -2.44%. With `Cn1nccc1CCC(=O)N1CCC(c2cnccn2)CC1`, the INHIBITION came out at -14.13%.

Consider `Cc1cccc(C(C(=O)N(C)Cc2ccon2)N(C)C)c1` (stereo not drawn), for which the INHIBITION is recorded as -2.69%. The figure for `Cc1cnccc1N1CCCN(C(=O)CCc2n[nH]c(C)c2C)CC1` is -40.52%; for `O=S1(=O)C[C@@H]2[C@H](C1)N(Cc1ccc3ccccc3c1)CCN2CC1CC1` it is 20.91%. Consider `COc1ccnc(N2CCC(=O)N(CC3CC3)C(C(C)C)C2)n1` (stereo not drawn), for which the INHIBITION is recorded as -61.87%. Regarding `CC(O)c1cccc(Nc2nc(NCCO)c3ccccc3n2)c1` (stereo not drawn), the INHIBITION amounted to 60.26%. The result for `O=C(Cc1ccco1)N1C[C@H]2CCC[C@@]2(COCC2CC2)C1` reads 8.17%. The result for `CN(C)CCN1CCO[C@H]2CCN(C(=O)c3cccs3)CC[C@@H]21` reads 33.11%; that for `O=C1OCCN1CCNC(=O)C1(N2CCCCC2)Cc2ccccc2C1`, 51.96%. With `O=C1NCCN1CCNc1cc(-c2ccccc2)nc2ccnn12`, the INHIBITION was -8.8%. The result for `O=C(Cc1cccs1)NCC1(O)CCc2ccccc2C1` (stereo not drawn) reads 24.6%; that for `CC(C(=O)N1CCN(Cc2ccc3c(c2)OCO3)CC1)n1ccnc1` (stereo not drawn), 17.98%; that for `Cc1ccc(SCCCNC(=O)c2cn(C3CCC(N)CC3)nn2)cc1` (stereo not drawn), 18.63%. Consider `Cc1cc(F)ccc1NC(=O)NCC(C)N1CCOCC1` (stereo not drawn), for which the INHIBITION is listed as 48.59%. The result for `COc1cccc2c1N(Cc1nc(C3CC3)no1)CCC2` reads 64.22%; that for `O=C(NCC1Cn2nnc(-c3ccncc3)c2CO1)c1ccsc1` (stereo not drawn), 31.96%. The result for `Cc1cnn(CC2CN(Cc3nc(-c4cccnc4)no3)CCO2)c1` (stereo not drawn) reads 12.75%; that for `CC(C)NS(=O)(=O)c1cc(C(=O)O)cc(-c2ccccc2F)c1`, 38.83%; that for `Nc1ncccc1C(=O)NCc1ccc(Br)cc1`, 49.69%.

Take `Cc1cc(C(=O)N2CCC(Nc3cccnc3)CC2)c(C)s1`: the INHIBITION is on record as 22.36%.

Regarding `Cc1cncc(C(=O)N2CCCC(O)(CN3CCCC3)C2)c1` (stereo not drawn), the INHIBITION is recorded as -22.01%. On to `CC1CN(Cc2noc(C3CC3)n2)CCN1Cc1nccn1C` (stereo not drawn), for which the INHIBITION is on record as 14.82%. `Cc1nc(CN(C)C2CCN(CCn3cc(C#N)cn3)C2)no1` (stereo not drawn): the INHIBITION was found to be -27.5%. The result for `CN(C)c1cc(CNCc2cccc3c2OCCO3)ccn1` reads -15.64%. In the case of `O=C1[C@@H]2CCN(Cc3ccncc3)C[C@@H]2OCCN1c1ccccc1`, the INHIBITION is reported as 2.71%. The figure for `O=c1ccc2c(n1Cc1ccncc1)CCN(Cc1ccoc1)CC2` is 50.91%; for `CCc1ccc(C(=O)O)cc1S(=O)(=O)N(C)c1cccc(C)c1` it is -2.2%.

In the case of `CN(CCn1nc2ccccn2c1=O)CC(=O)N1CCCC1`, the INHIBITION was 17.19%. The figure for `CCc1cc(NCc2cccnc2N2CCCCC2)n2ncnc2n1` is 64.9%; for `Cn1c(=NC(=O)CSCC(=O)Nc2nccs2)sc2ccccc21` it is -29.3%; for `Cc1cccc(-c2ccc(C(=O)NCC3CCOC3)c(=O)[nH]2)c1` (stereo not drawn) it is 17.39%. The figure for `O=C(C1=CCCC1)N1C[C@H](OCc2cccnc2)[C@H]2OCCC[C@H]21` is 31.46%. The figure for `CSc1ccccc1C(=O)N(C)C1CCCN(CCc2ccccc2)C1` (stereo not drawn) is -1.89%; for `CCCN(C)c1ccc(C(=O)Nc2c(C)nn(C(C)C)c2C)cc1` it is -17.64%.

Take `COc1cc(CCC(=O)N2CCC(c3cnccn3)CC2)on1`: the INHIBITION is reported as -56.97%. The result for `COC(=O)CCn1ccc(=O)c2cc(F)ccc21` reads -17.26%; that for `Cc1cc(-c2nccs2)nc(C2CCN(Cc3ccc(F)cc3)CC2)n1`, -12.17%; that for `O=C(NCC1Cn2nnc(-c3ccoc3)c2CO1)c1ccc[nH]1` (stereo not drawn), 12.21%. The figure for `CC(C)Cc1nc(CN2CCOC(Cn3cccn3)C2)no1` (stereo not drawn) is -20.61%; for `OC1(Cn2ccc3ncccc32)CCN(Cc2cccnc2)CC1` it is 53.24%.

Take `O=C(CCN1CCC(C(=O)c2cc(F)ccc2F)CC1)NC1CCCC1`: the INHIBITION was determined as 64.9%. The figure for `CC(=O)N1CCCC(c2ccnc(Nc3cnccn3)n2)C1` (stereo not drawn) is -39.95%; for `CC(=O)N1CCOC2(CCN(C(=O)C3CC3)CC2)C1` it is -31.76%; for `O=c1c2cc3c(cc2nnn1Cc1ccccc1Cl)OCCO3` it is -15.25%.

Take `O=c1cc(N2CCCC2)cnn1CC(F)F`: the INHIBITION is on record as 18.81%.

For the compound `c1ccc(CCCN2CCCC2Cn2cncn2)cc1` (stereo not drawn), the INHIBITION turned out to be 1.63%. The result for `Cc1ccc(CNC(=O)NC2CCCN(c3ncccn3)C2)n1C` (stereo not drawn) reads 30.83%. The result for `CCCc1nc(C)cc(N2CCC3(CCC(=O)N(CCCO)C3)CC2)n1` reads -25.22%. The result for `COc1cccc(-n2nnc(C(=O)N3CCC(C(N)=O)CC3)c2C)c1` reads 56.78%; that for `Cc1nnc(N2CC[C@H]3C[C@@H](C(=O)NC4CCCC4)O[C@H]3C2)s1`, -21.74%.

In the case of `CC(C)c1cc(NC(=O)CNC2CCCN(c3cccnn3)C2)on1` (stereo not drawn), the INHIBITION was 53.98%. The result for `CCc1noc(CNc2ccc(C(=O)N3CCCC3)cc2C)n1` reads 24.15%. The result for `CCCC1COCCN1Cc1ccc(NC(C)=O)cc1` (stereo not drawn) reads 48.17%.

Consider `COCCOCCCNC(=O)c1cc(Cl)cc2cccnc12`, for which the INHIBITION is -18.52%. On to `COCCN(Cc1cnn(C)c1)C(=O)C1COc2c(cccc2OC)C1` (stereo not drawn), for which the INHIBITION is 72.05%. Turning to `COCCC(=O)N1C[C@@H](c2ccccc2F)[C@@]2(CCCC(=O)N2)C1`, the INHIBITION came to -6.19%.

Consider `Cc1cc(C)n(CCNCc2cc(-c3ccccc3)c[nH]c2=O)n1`, for which the INHIBITION turned out to be 24.26%. The result for `Cc1ccsc1C(O)CNC(=O)Cc1ccc(S(=O)(=O)C(C)C)cc1` (stereo not drawn) reads 16.03%. Take `CNc1nc(C(=O)NCC2CCOc3ccccc3C2)cs1` (stereo not drawn): the INHIBITION amounted to 76.82%. The figure for `Cc1nn(C)c(Cl)c1C1CCCN1C(=O)c1csnn1` (stereo not drawn) is 75.98%; for `COCCOCC(=O)Nc1ccc(C)cc1F` it is 11.28%; for `CCn1nccc1CNC(=O)C1CCCC1` it is -56.08%.

As to `Fc1cc(CNCc2ccc3c(c2)CCO3)ccc1N1CCOCC1`, the INHIBITION was -10.05%.

In the case of `O=C1CO[C@@H]2CNC[C@H]2N1CC1CC1`, the INHIBITION is 27.61%. The figure for `CC(C)Cc1noc(CN(C)C2CCS(=O)(=O)C2)n1` (stereo not drawn) is -12.52%. The result for `NCCN1CCC(c2nnc(Cn3ccnc3)n2C2CC2)CC1` reads 52.08%; that for `Cc1cc(S(=O)(=O)N2CC[C@@H](O)C2)c(Cl)cc1F`, -54.78%; that for `Cn1ncc2c(NC3CN4CCC3CC4)nc(-c3ccncc3)nc21` (stereo not drawn), 10.1%. As for `COc1cccc(OCCNCc2c(C)nn(C)c2N(C)C)c1`, the INHIBITION is recorded as -14.3%.

As for `CC(=O)NCCc1ccc(S(=O)(=O)N(C)C(C)C(C)(C)C)s1` (stereo not drawn), the INHIBITION amounted to 32.1%. The result for `FC(F)(F)c1ccc2nc([C@H]3CCN(C4CCC4)C3)[nH]c2c1` reads 2.22%.

Consider `Cc1nnc(-c2cccc(C#N)c2)n1C1CCCN(C(C)C)C1=O` (stereo not drawn), for which the INHIBITION is on record as -12.01%.

With `CN(C)Cc1ccc(C2CCCCN2C(=O)c2ncccc2O)cc1` (stereo not drawn), the INHIBITION worked out at 56.16%. Take `CCOc1cc2c(cc1CNC(Cc1cccs1)c1nccs1)OCO2` (stereo not drawn): the INHIBITION is given as -52.9%.

Take `Cc1nn(C)c2nc(NC(C)c3nnn[nH]3)sc12` (stereo not drawn): the INHIBITION is on record as -16.31%. The figure for `O=C(O)[C@@H]1CN(Cc2c[nH]c(CC3CCCC3)n2)C[C@H]1c1ccccn1` is 50.86%. The result for `CC(C)(C)C(O)CN1CCN(CCOCC(F)(F)F)CC1` (stereo not drawn) reads -17.11%; that for `Cc1ccccc1N1CCCN(C(=O)CCc2ccncc2)CC1`, 1.42%. As to `COCCN1CCC(C(=O)c2cc(F)ccc2F)CC1`, the INHIBITION was -11.34%.

`COc1ccc(Oc2ncccc2C(F)(F)F)cc1CN1CCCC1`: the INHIBITION worked out at 20%. Regarding `N#Cc1ccc(CN2CCNC(=O)C2c2cccs2)cc1` (stereo not drawn), the INHIBITION was found to be -15.67%.

For `Cc1cccc(-n2cc(C(=O)N3CCCC(n4cccn4)C3)nn2)c1` (stereo not drawn), the INHIBITION worked out at 58.53%. For `COC1CCN(C(=O)CC(C)(C)C)CC(=O)N(C)c2ccccc21` (stereo not drawn), the INHIBITION came to 51.71%. Turning to `COc1ccc(C(=O)N2CCC(Nc3cccnn3)CC2)c(F)c1`, the INHIBITION is given as -33.22%. The result for `Cc1ccnn1CC(=O)N(C)Cc1ccc(-n2cccn2)cc1` reads 18.76%; that for `COCCN(CCN(C)C)C(=O)NC1CCc2ccccc2C1` (stereo not drawn), 62.39%. The result for `Cc1cc(C)n(Cc2cc(C(=O)N3CCCC3c3ccccn3)n[nH]2)n1` (stereo not drawn) reads -15.08%; that for `CCc1nnc2ccc(N3CCN(S(=O)(=O)c4ccc(C)s4)CC3)nn12`, -37.47%; that for `O=C(C1CC1)N1CCN(C(=O)C2CC(=O)N(c3ccccc3Br)C2)CC1` (stereo not drawn), 10.42%. The result for `CC(O)c1cn(Cc2cccc(C(F)(F)F)c2)nn1` (stereo not drawn) reads 19.08%; that for `CCC(O)CNc1nccc(-c2ccc(C)nc2C)n1` (stereo not drawn), -23.27%.

With `Nc1cc(C(=O)N2CCC(Oc3cccc(C(F)(F)F)c3)CC2)ccn1`, the INHIBITION was determined as 72.05%. The result for `Cc1ccc(NC(=O)Cn2ccc3c(=O)n(C)ccc32)cc1F` reads 41.86%. The result for `Cc1cc(C)c(CNC(=O)C2COc3ccccc3C2)c(=O)[nH]1` (stereo not drawn) reads -68.78%; that for `CC(C)(C)OC(=O)N1CCCN(c2nnc(C3CC3)s2)CC1`, 34.69%. The result for `FC(F)(F)c1ccc2nc([C@H]3CCN(C4CCCCC4)C3)[nH]c2c1` reads -5.77%.

As to `CC(=O)NCCCSC1CCCN(c2ccccc2Cl)C1=O` (stereo not drawn), the INHIBITION is on record as -1.89%.

For the compound `COc1nc2ccccc2cc1C1CC(=O)Nc2n[nH]c(C3CCC3)c21` (stereo not drawn), the INHIBITION is on record as 13.51%. The figure for `Cc1ccc(-c2cnc(CCC(=O)NCCN3CCOCC3)o2)cc1C` is 59.03%; for `N[C@H]1CN(CCCOc2ccccc2)C[C@@H]1C1CC1` it is 18.64%. For the compound `CN(CCCc1ccc(C(F)(F)F)cc1)Cc1nccn1C`, the INHIBITION is on record as 59.08%. Turning to `COCCCNC(=O)CN(C)C(C)c1nc(C)no1` (stereo not drawn), the INHIBITION was 35.5%.
